According to PubChem BioAssay AID686979 (National Center for Advancing Translational Sciences (NCATS), 2013):
In all, about 420,000 compounds went through this assay and about 50,000 (12%) were called active. About 26% were inconclusive and are not listed. This is one part of a sample in which actives are shown more often than they occur. Values without a mark were called inactive. Calls follow the shape of the dose curve; as a rule, active = well fitted inhibition curve with a large enough effect; inconclusive = small, poorly fitted or top-dose-only effect; inactive = flat fitted curve, though single readings scatter.

test: qHTS for Inhibitors of human tyrosyl-DNA phosphodiesterase 1 (TDP1): qHTS in cells in presence of CPT; settings: chicken DT40 Tdp1-/-;hTDP1 cells + 20 nM CPT, ATP luminescence, 48 h; series mostly up to 46.2 µM; activity change, negative = growth inhibition: at the top concentration; also: nearly all actives have a fitted effect of over 55% in size
In short: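 Chicken DT40 Tdp1-/- cells stably complemented with human TDP1 were seeded at 400 cells/well in medium containing 20 nM camptothecin, exposed to pin-transferred compounds, and grown at 37 °C for at least 48 hr. Viability was read as ATP luminescence.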
% is scaled to controls: 0 for no effect and ±100 for the full control effect; potency is read from the fitted curve at half-maximal effect.

Q: Which “activity change, negative = growth inhibition” value does the source give for `Cc1nn(CCCC(=O)NCc2ccccc2Cl)c(=O)c2nccn12` here?
A: 0.154%

Q: Which “activity change, negative = growth inhibition” value does the source give for `COc1ccccc1-c1cc2nc(C)c(CCC(=O)NC3CCCCC3)c(C)n2n1` here?
A: 5.23%

Q: With `O=C(CN1C(=O)NC2(CCCC2)C1=O)Nc1cc(C(F)(F)F)ccc1N1CCOCC1` as the compound, how does the “activity change, negative = growth inhibition” value read?
A: 5.6%

Q: Which “activity change, negative = growth inhibition” value does the source give for `COC(=O)c1scc(S(=O)(=O)C(C)(C)C)c1-n1cccc1` here?
A: -11.3%

Q: For `CCC(=O)Nc1nc2ccccc2n1Cc1ccccc1C`, which Potency is on record?
A: 14.6 µM (active)

Q: With `COCC1CCN(C(=O)C2CCC(=O)N(Cc3cccc(C(F)(F)F)c3)C2)CC1` (stereo not drawn) as the compound, how does the “activity change, negative = growth inhibition” value read?
A: -9.13%

Q: For `Cc1cccc(S(=O)(=O)N(C)C[C@H]2OCc3cnnn3CCCC(=O)N([C@@H](C)CO)C[C@H]2C)c1`, which “activity change, negative = growth inhibition” value is on record?
A: -21.2%

Q: For `C[C@H](CO)N1C[C@H](C)[C@H](CN(C)C(=O)Nc2ccc3c(c2)OCO3)Oc2ncc(Br)cc2C1=O`, which “activity change, negative = growth inhibition” value is on record?
A: 5.22%

Q: For `O=C(CNC(=O)c1ccc(F)cc1)c1ccccc1`, which “activity change, negative = growth inhibition” value is on record?
A: 1.2%

Q: With `CCC(C)Cn1c(O)cc2nn(-c3nc4ccccc4s3)c(=O)c-2c1C` (stereo not drawn) as the compound, how does the Potency read?
A: 14.6 µM (active)

Q: Which “activity change, negative = growth inhibition” value does the source give for `Cc1cc(C)cc(C(=O)NC(CC(N)=O)c2ccc(N3CCC(N4CCCCC4)CC3)c([N+](=O)[O-])c2)c1` (stereo not drawn) here?
A: 2.09%

Q: With `CCc1nc2c(OCc3ccc(C(=O)OC)cc3)cccn2c1N(C)C(=O)C(C)C` as the compound, how does the Potency read?
A: 20.6 µM (active)

Q: For `COc1cc(C(C)=O)ccc1OC(=O)CN1C(=O)c2ccccc2C1=O`, which “activity change, negative = growth inhibition” value is on record?
A: 10.9%

Q: With `COc1cccc(NC(=O)c2ccc(Cn3cc([N+](=O)[O-])cn3)o2)c1` as the compound, how does the “activity change, negative = growth inhibition” value read?
A: -21.4%

Q: Which “activity change, negative = growth inhibition” value does the source give for `CCn1ccnc1CN(C)C(=O)c1cc(COc2ccc(-n3cncn3)cc2)on1` here?
A: -21.3%

Q: With `O=C(CNS(=O)(=O)c1ccccc1)NCC(=O)OCc1ccccc1F` as the compound, how does the “activity change, negative = growth inhibition” value read?
A: -28.2%

Q: Which “activity change, negative = growth inhibition” value does the source give for `Cc1ccnc(NS(=O)(=O)c2ccc(NC(=O)c3oc4ccccc4c3C)cc2)n1` here?
A: -7.62%

Q: With `COCC1CCCN(Cc2ccc3c(c2)CN(C(=O)c2ccnn2C)CCO3)C1` (stereo not drawn) as the compound, how does the activity change, negative = growth inhibition read?
A: -3.58% [at 9.04 µM]

Q: For `CCOc1ccc(-c2nnc(-c3ccco3)o2)cc1`, which “activity change, negative = growth inhibition” value is on record?
A: -12%

Q: With `COC(=O)[C@H](CC(C)C)NC(=O)N1CCCCC1C` (stereo partly drawn) as the compound, how does the “activity change, negative = growth inhibition” value read?
A: -20.3%

Q: Which “activity change, negative = growth inhibition” value does the source give for `NC(=O)c1ccccc1N(Cc1ccccc1)S(=O)(=O)c1ccccc1` here?
A: 25.7%

Q: Which “activity change, negative = growth inhibition” value does the source give for `O=C(COC(=O)c1cccnc1Cl)NC(=O)NC1CCCCC1` here?
A: -26.5%

Q: Which “activity change, negative = growth inhibition” value does the source give for `COCCn1c(SCc2nc3cc(OC)c(OC)cc3c(=O)[nH]2)nnc1-c1ccncc1` here?
A: -23.8%

Q: With `O=C1/C(=C\c2ccsc2)NC(=S)N1c1ccccc1` as the compound, how does the “activity change, negative = growth inhibition” value read?
A: -5.02%

Q: With `CSc1ncc(C(=O)Nc2ccc(C)cc2C)c(C)n1` as the compound, how does the “activity change, negative = growth inhibition” value read?
A: -13.4%

Q: Which “activity change, negative = growth inhibition” value does the source give for `Cc1sc(NC(=O)C2=COCCO2)c(C#N)c1C` here?
A: -13.9%

Q: For `COC(=O)C1(C)NC(c2ccc(F)cc2)C2C(=O)N(c3ccccc3)C(=O)C21` (stereo not drawn), which “activity change, negative = growth inhibition” value is on record?
A: 10%

Q: Which “activity change, negative = growth inhibition” value does the source give for `CC(C)=C1C2CCC1C1C(=O)N(NC(=O)c3ccco3)C(=O)C21` (stereo not drawn) here?
A: 1.68%

Q: Which “activity change, negative = growth inhibition” value does the source give for `O=C(NC1CCCC1)C(c1ccccn1)N(C(=O)c1csnn1)C1CCCC1` (stereo not drawn) here?
A: -23%

Q: Which “activity change, negative = growth inhibition” value does the source give for `O=C(CSc1nccn1-c1cccc(F)c1)NC1CCCC1` here?
A: 5.14%

Q: With `Cc1cc(C)cc(OCC(=O)NNC(=O)CCN2C(=O)c3ccccc3C2=O)c1` as the compound, how does the “activity change, negative = growth inhibition” value read?
A: -4.21%

Q: Which “activity change, negative = growth inhibition” value does the source give for `Cc1cc2c3ccccc3[nH]c(=O)n2n1` here?
A: -12%

Q: For `O=C(Oc1cccnc1)c1cc2ccccc2oc1=O`, which “activity change, negative = growth inhibition” value is on record?
A: -3.36%

Q: For `O=C(O)CC12CC3CC(C1)CC(n1ncc(NCc4ccc(F)cc4)c(Cl)c1=O)(C3)C2`, which “activity change, negative = growth inhibition” value is on record?
A: 2.86%

Q: For `CCc1nc2ccc(C(=O)Nc3cc(-c4ccccc4)ccc3OC)cn2c1N(CC)CC(=O)N(C)C`, which Potency is on record?
A: 14.6 µM (active)

Q: For `Cc1ccc(S(=O)(=O)N[C@H]2CCC[C@@H]2O)cc1`, which “activity change, negative = growth inhibition” value is on record?
A: 23.7%

Q: With `COC(=O)c1ccc(CSc2nc3ccccc3c(=O)n2-c2cccc(OC)c2)o1` as the compound, how does the Potency read?
A: 20.6 µM (active)

Q: For `O=C(C(=O)N1CCc2ccccc2C1)c1c[nH]c2ccccc12`, which “activity change, negative = growth inhibition” value is on record?
A: -0.41%

Q: Which “activity change, negative = growth inhibition” value does the source give for `CCCN(CCC)C(=O)C(Cc1ccccc1)NS(=O)(=O)c1ccc2c(c1)c(=O)n(C)c(=O)n2C` (stereo not drawn) here?
A: -14%

Q: Which “activity change, negative = growth inhibition” value does the source give for `CCOc1ccc(CCNC(=O)Nc2ccccc2)cc1OCC` here?
A: -29.2%

Q: For `Cc1cc(C(=O)COc2ccccc2[N+](=O)[O-])c(C)n1-c1cccc(S(=O)(=O)N2CCOCC2)c1`, which Potency is on record?
A: 16.4 µM (active)

Q: For `CC(=O)Nc1ccc(-c2csc(NC=C3C(=O)OC(C)(C)OC3=O)n2)cc1`, which “activity change, negative = growth inhibition” value is on record?
A: -8.37%

Q: For `COC(=O)c1ccc(-c2nc3cc(NC(C)=O)ccc3o2)cc1`, which “activity change, negative = growth inhibition” value is on record?
A: -5.85%

Q: Which “activity change, negative = growth inhibition” value does the source give for `O=C1COc2ccc(S(=O)(=O)NCCc3ccc(Cl)cc3)cc2N1` here?
A: -22.5%

Q: For `Cc1ccc(S(=O)(=O)NCCC(=O)NC2CCN(Cc3ccccc3)CC2)cc1`, which “activity change, negative = growth inhibition” value is on record?
A: -19.8%

Q: With `O=C(NCc1cccs1)C(=O)NCC1OCCCN1S(=O)(=O)c1ccc(F)cc1` (stereo not drawn) as the compound, how does the “activity change, negative = growth inhibition” value read?
A: -20.4%

Q: With `Cc1cc(C)cc(NC(=O)COC(=O)c2cc(C)oc2C)c1` as the compound, how does the “activity change, negative = growth inhibition” value read?
A: -3.46%

Q: For `O=C(CN1CCN(c2ccc(F)cc2)CC1)Nc1ccccc1`, which “activity change, negative = growth inhibition” value is on record?
A: -6.14%

Q: For `O=C(CSc1oc(-c2ccccc2)nc1S(=O)(=O)c1ccc(Br)cc1)NC1CCCCC1`, which “activity change, negative = growth inhibition” value is on record?
A: 1.11%

Q: Which “activity change, negative = growth inhibition” value does the source give for `O=C(/C=C/c1ccccc1)Oc1coc(CSc2ncccn2)cc1=O` here?
A: -1.71%

Q: Which “activity change, negative = growth inhibition” value does the source give for `S=C(Nc1ccc2c(c1)OCO2)N1CCCC1` here?
A: -4.45%

Q: For `C[C@@H](NC(=O)[C@@H]1Cc2ccccc2CN1)C(=O)NC1CCCC1`, which “activity change, negative = growth inhibition” value is on record?
A: 14.7%

Q: For `COC(=O)c1ccc2nc(-c3ccc(Cl)cc3)c(Cc3cccc(F)c3)n2c1`, which Potency is on record?
A: 20.6 µM (active)

Q: For `Cc1cc(C)cc(NC(=O)CSc2ccccc2)c1`, which “activity change, negative = growth inhibition” value is on record?
A: -19.7%

Q: For `C=CCn1c(SCc2c(C)noc2C)nc2sc3c(c2c1=O)CCC(C)C3` (stereo not drawn), which Potency is on record?
A: 14.6 µM (active)

Q: With `CCOc1ccccc1C1CC(c2ccc(Cl)cc2)Nc2nc(N)nn21` (stereo not drawn) as the compound, how does the Potency read?
A: 18.4 µM (active)

Q: Which “activity change, negative = growth inhibition” value does the source give for `CN(CC(=O)NC(=O)Nc1ccccc1F)Cc1ccccc1` here?
A: -15.6%

Q: For `CC1CCCCN1CCCNc1ccc(C(CC(N)=O)NC(=O)c2ccccc2)cc1[N+](=O)[O-]` (stereo not drawn), which “activity change, negative = growth inhibition” value is on record?
A: 8.16%

Q: Which Potency does the source give for `O=c1[nH]c2ccccc2n1C1CCN(CCOc2ccccc2)CC1` here?
A: 3.66 µM (active)

Q: For `COc1ccc(-n2ncc3c(SCC(=O)NNC(C)=O)ncnc32)cc1`, which “activity change, negative = growth inhibition” value is on record?
A: 5.07%

Q: With `CCOC(=O)[C@H]1[C@H]2COc3ccccc3[C@@H]2N2C(=O)CN(Cc3ccccc3)C(=O)[C@@]12C` as the compound, how does the “activity change, negative = growth inhibition” value read?
A: 2.35%

Q: With `COc1ccc(CCn2ccc(O)c(Cc3ccc(Cl)cc3Cl)c2=O)cc1OC` as the compound, how does the “activity change, negative = growth inhibition” value read?
A: 3.26%

Q: With `CCn1c(SCC(=O)N(C)C2CCS(=O)(=O)C2)nnc1-c1cccs1` (stereo not drawn) as the compound, how does the “activity change, negative = growth inhibition” value read?
A: 2.56%
